Assay [1] concerns the target Glutathione peroxidase 1 (Homo sapiens) (UniProt P07203). Nature of the assay: Primary qHTS Assay for Inhibitors of Recombinant Selenoprotein Glutathione Peroxidase 1 (GPX1) (AID 1845191). Also: nearly all actives have a fitted effect of over 65% in size. The gist of the method: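 10 nM GPX1 + cpd, 30 min RT; start w/ 1 mM GSH, 0.5 mM cumene hydroperoxide, 0.5 mM NADPH, 100 nM GR, 0.01% BSA; buffer 50 mM Tris-HCl pH 7.5, 2 mM EDTA, 150 mM NaCl; Fl 340/450, 0 & 15 min.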

The target of assay [2] is Phospholipid hydroperoxide glutathione peroxidase GPX4 (Homo sapiens) (UniProt P36969). The assay is described as follows: Primary qHTS Assay for Inhibitors of Recombinant Selenoprotein Glutathione Peroxidase 4 (GPX4) (AID 1845192). Also: nearly all actives have a fitted effect of over 65% in size. The procedure, abridged: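 NADPH consumption, followed by fluorescence at 340/450 nm between 0 and 15 min, reports GPX4 activity via coupled glutathione reductase (100 nM). Enzyme 200 nM was pre-exposed to compound 30 min; 0.5 mM cumene hydroperoxide and 1 mM GSH served as substrates.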
Chain of Phospholipid hydroperoxide glutathione peroxidase GPX4 (Homo sapiens) (P36969 whole entry, looked up): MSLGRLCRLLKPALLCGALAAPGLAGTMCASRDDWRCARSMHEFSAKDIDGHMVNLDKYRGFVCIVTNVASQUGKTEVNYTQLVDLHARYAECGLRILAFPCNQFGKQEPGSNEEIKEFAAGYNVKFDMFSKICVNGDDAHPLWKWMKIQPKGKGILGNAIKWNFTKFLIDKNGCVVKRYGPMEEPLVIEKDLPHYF
A general note: In qHTS, concentration-response curves come from the screen itself.

The target in assay [3] is Luciferin 4-monooxygenase (Photinus pyralis) (UniProt P08659). Nature of the assay: Primary firefly luciferase (FLuc) qHTS assay for identification of artifact compounds. (AID 1845220). Also: nearly all actives have a fitted effect of over 60% in size. The gist of the method:
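Compounds sat 15 min at room temperature with 10 uM luciferin and 10 uM ATP (pH 7.6 Tris acetate). Firefly luciferase (10 nM final) was then added, and luminescence was read 5 min later. Data normalized to no-enzyme and DMSO controls were Hill-fitted.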

Assay [4] in a line: Primary fluorescence-based thiol-reactive (MSTI) qHTS assay for identification of artifact compounds. (AID 1845221). Also: nearly all actives have a fitted effect of over 65% in size. The gist of the method:
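In PBS pH 7.4 with 2% DMSO, each compound met 4 uM MSTI for one hour at ambient temperature, shielded from light, before fluorescence detection.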

In assay [5] the test system is Nanoluciferase (engineered Oplophorus gracilirostris luciferase). The assay is described as follows: Primary Nanoluciferase (NLuc) qHTS assay for identification of artifact compounds. (AID 1845222). The procedure, abridged: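 Luminescence from secreted NLuc (filtered, 1:55-diluted S16 cell medium) read 5 min after Nano-Glo substrate; compounds preincubated 15 min, RT. Hill fits of inhibition normalized to DMSO and no-enzyme.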

The source of these data is PubChem BioAssay (NCATS).

Values joined by “and” are separate entries in the source; they are usually repeats but may differ in a detail not shown here. Equal values may be shown once. Records with an inconclusive call do not appear. Some compounds were tested as several samples or in several runs, with calls that do not always agree. Active and inactive are the calls of the source. Calls follow the shape of the dose curve; as a rule, active = well fitted curve in the direction sought with a large enough effect; inconclusive = small, poorly fitted or top-dose-only effect, or another doubt; inactive = no such curve, though single readings can be large; an effect the other way counts as inactive or inconclusive.
Potency is read from the fitted curve at half-maximal effect.

Chain of Glutathione peroxidase 1 (Homo sapiens) (P07203 whole entry, looked up): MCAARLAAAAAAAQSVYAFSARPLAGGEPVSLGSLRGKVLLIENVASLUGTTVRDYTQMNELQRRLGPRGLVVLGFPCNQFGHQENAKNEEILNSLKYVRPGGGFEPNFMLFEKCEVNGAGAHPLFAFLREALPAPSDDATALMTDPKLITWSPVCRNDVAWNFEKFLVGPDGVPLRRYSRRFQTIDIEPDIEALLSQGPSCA

Turning to `CCC[C@@]1(CCc2ccccc2)CC(O)=C([C@H](CC)c2cccc(NS(=O)(=O)c3ccc(C(F)(F)F)cn3)c2)C(=O)O1`, the Potency entry in assay [1], in assay [3], in assay [4] and in assay [5] was “inactive” in each case. Moreover, the Potency entry in assay [2] is “inactive and 6.31 µM (active)”.
As for `CCCOc1ccc(CCc2nc3cc(-c4c(C)noc4C)ccc3n2CCN2CCOCC2)cc1`, the Potency entry in assay [1], in assay [2], in assay [3], in assay [4] and in assay [5] was “inactive” in each case.
`CC1CCC/C=C/C(=O)c2c(O)cc(O)cc2CC(=O)O1` (stereo not given): the Potency result in assay [1], in assay [2], in assay [3] and in assay [5] was “inactive” each time. Also, the Potency in assay [4] is 11.9 µM (active).
With `C/C=C(\C)C(=O)OC1C[C@@]2(COC(C)=O)O[C@H]2/C=C\[C@@]2(C)O[C@@H]2[C@H]2OC(=O)C(COC(C)=O)=C12` (stereo not given in full), the Potency entry in assay [1], in assay [2], in assay [3] and in assay [5] was “inactive” throughout. Also, the Potency in assay [4] is 13 µM (active).
Turning to `C=C1C(=O)O[C@@H]2/C=C(/C)[C@@H](OC(C)=O)C/C=C(\C)C[C@@H](OC(=O)/C(=C/CO)CO)[C@@H]12`, the Potency result in assay [1], in assay [2], in assay [3], in assay [4] and in assay [5] was “inactive” throughout.
Take `CC(C)=CCC[C@](C)(O[C@@H]1O[C@H](CO[C@@H]2OC[C@@H](O)[C@H](O)[C@H]2O)[C@@H](O)[C@H](O)[C@H]1O)[C@H]1CC[C@]2(C)[C@@H]1[C@H](O)C[C@@H]1[C@@]3(C)CC[C@H](O[C@@H]4O[C@H](CO)[C@@H](O)[C@H](O)[C@H]4O)C(C)(C)[C@@H]3CC[C@]12C`: the Potency entry in assay [1], in assay [2], in assay [3], in assay [4] and in assay [5] was “inactive” each time.
`CCNC1(C(N)=O)CN(c2nc(C)nc3c(-c4ccc(Cl)cc4)c(-c4ccccc4Cl)nn23)C1`: the Potency result in assay [1], in assay [2], in assay [3], in assay [4] and in assay [5] was “inactive” each time.
As to `COc1ccc(NC(=O)c2ccc(-c3ccc(-c4nnc(C)o4)cc3C)cc2)cc1N1CCN(C)CC1`, the Potency entry in assay [1], in assay [2], in assay [3] and in assay [4] was “inactive” in each case. Further, the Potency in assay [5] is 1.51 µM (active).
As for `C[C@@H](NC(=O)[C@H](O)c1cc(F)cc(F)c1)C(=O)N[C@@H]1C(=O)N(C)c2ccccc2-c2ccccc21`, the Potency entry in assay [1], in assay [2], in assay [3], in assay [4] and in assay [5] was “inactive” each time.
Take `CC(=O)c1c(C)cc2cccc(O)c2c1O[C@@H]1O[C@H](CO)[C@@H](O)[C@H](O)[C@H]1O`: the Potency result in assay [1], in assay [2], in assay [3] and in assay [5] was “inactive” in each case. The Potency in assay [4] is 5.21 µM (active).
`Fc1ccc(N2CCN(CCC3OCCc4ccccc43)CC2)cc1` (stereo not given): the Potency entry in assay [1], in assay [2], in assay [3], in assay [4] and in assay [5] was “inactive” throughout.
`Cn1nc(-c2ccc(C(F)(F)F)cc2)nc2c(=O)n(C)c(=O)nc1-2`: the Potency in assay [1] is 25.5 µM (active); in assay [2], 22.7 µM (active); in assay [3], 6.01 µM (active); in assay [4], 2.67 µM (active); in assay [5], 3.01 µM (active).
The like results for `CN1CCN(C2CCN(C(=O)Nc3cc(Oc4ccc(NC(=O)C5(C(=O)Nc6ccc(F)cc6)CC5)c(F)c4)ccn3)CC2)CC1` were, in that order, “inactive”, “inactive”, “inactive”, “inactive” and “inactive”.
The like results for `O=C(NCCO)c1cccc(-c2cc(Nc3ccc(OC(F)(F)F)cc3)ncn2)c1` were, in that order, “inactive”, “inactive”, “inactive”, “inactive” and “inactive”.
On the same counts, the results for `N#CC(CCCN1CCN(/N=C/c2cccnc2)CC1)(c1ccccc1)c1ccccc1` are “inactive”, “inactive”, “inactive”, “inactive” and “inactive”.
Consider `COc1cccc(CN(C(=O)CC(C)(C)C)[C@H]2C[C@H](C(=O)N3CCNCC3)N(Cc3ccc4c(c3)OCO4)C2)c1`, for which the Potency result in assay [1], in assay [2], in assay [3], in assay [4] and in assay [5] was “inactive” throughout.
Consider `C=C(C)C(=O)O[C@H]1/C(C=O)=C\CC/C(CO)=C/[C@H]2OC(=O)C(=C)[C@@H]2[C@@H]1OC`, for which the Potency entry in assay [1], in assay [2], in assay [3] and in assay [5] was “inactive” throughout. Also, the Potency in assay [4] is 3.69 µM (active).
On to `CCc1cc2c(cc1CC)CC(NCC(O)c1ccc(O)c3[nH]c(=O)ccc13)C2` (stereo not given), for which the Potency result in assay [1], in assay [2], in assay [3], in assay [4] and in assay [5] was “inactive” in each case.
Consider `CN1CCC(c2cn(C)c3ccc(OS(=O)(=O)c4c(F)cccc4F)cc23)CC1`, for which the Potency result in assay [1], in assay [2], in assay [3], in assay [4] and in assay [5] was “inactive” each time.
In the case of `C/C=C(\C)C(=O)OC1C(C)C2(O)C(C=C(CO)CC3(O)C(=O)C(C)=CC32)C2C(C)(C)C12OC(C)=O` (stereo not given), the Potency result in assay [1], in assay [2], in assay [3], in assay [4] and in assay [5] was “inactive” each time.
Regarding `CCN(CC)CCCS(=O)(=O)N[C@H](CCc1ccccc1)c1nc(Cc2ccc(Br)cc2)no1`, the Potency result in assay [1], in assay [2], in assay [3], in assay [4] and in assay [5] was “inactive” throughout.
Take `CCOC(=O)N1CCC(CN(Cc2ccc(Cl)cc2)Cc2ccc([N+](=O)[O-])s2)C1` (stereo not given): the Potency result in assay [1], in assay [2], in assay [3] and in assay [5] was “inactive” each time. For the same compound, the Potency in assay [4] is 13.4 µM (active).
